ChEMBL document CHEMBL1961873, “Compounds: GSK PKIS; Assays: Nanosyn kinase panel” (2012)

Tests used:
[1] = molecular target: T1, Ephrin type-B receptor 2 (Homo sapiens) (UniProt P29323); conditions: at 1 µM
T1 sequence (whole entry): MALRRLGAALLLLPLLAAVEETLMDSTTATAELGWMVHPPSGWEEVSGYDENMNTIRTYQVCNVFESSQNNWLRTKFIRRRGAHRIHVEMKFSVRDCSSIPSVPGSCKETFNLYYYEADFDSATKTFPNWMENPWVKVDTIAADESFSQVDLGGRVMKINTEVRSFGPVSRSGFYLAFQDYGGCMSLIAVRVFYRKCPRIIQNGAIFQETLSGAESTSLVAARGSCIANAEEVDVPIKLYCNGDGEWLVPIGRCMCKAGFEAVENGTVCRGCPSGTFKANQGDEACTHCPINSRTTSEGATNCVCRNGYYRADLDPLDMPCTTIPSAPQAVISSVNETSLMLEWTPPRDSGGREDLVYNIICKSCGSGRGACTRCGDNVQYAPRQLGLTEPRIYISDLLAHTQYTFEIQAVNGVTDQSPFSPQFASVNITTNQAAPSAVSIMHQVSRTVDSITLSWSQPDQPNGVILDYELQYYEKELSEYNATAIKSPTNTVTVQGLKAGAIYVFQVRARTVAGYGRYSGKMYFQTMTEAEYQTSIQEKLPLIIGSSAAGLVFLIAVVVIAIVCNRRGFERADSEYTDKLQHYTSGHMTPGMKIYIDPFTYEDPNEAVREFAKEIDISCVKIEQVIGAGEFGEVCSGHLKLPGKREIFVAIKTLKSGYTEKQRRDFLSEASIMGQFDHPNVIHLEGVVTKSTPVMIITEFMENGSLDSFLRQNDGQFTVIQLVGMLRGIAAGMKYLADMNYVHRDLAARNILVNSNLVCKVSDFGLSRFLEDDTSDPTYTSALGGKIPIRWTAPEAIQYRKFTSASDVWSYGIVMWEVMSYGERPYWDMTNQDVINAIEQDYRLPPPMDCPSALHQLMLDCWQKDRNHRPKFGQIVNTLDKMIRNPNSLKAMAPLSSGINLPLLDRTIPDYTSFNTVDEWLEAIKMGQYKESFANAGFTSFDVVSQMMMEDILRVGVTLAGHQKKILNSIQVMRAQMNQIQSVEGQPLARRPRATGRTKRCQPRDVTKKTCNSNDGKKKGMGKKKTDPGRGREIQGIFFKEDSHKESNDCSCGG

[2] = molecular target: T2, Ephrin type-B receptor 3 (Homo sapiens) (UniProt P54753); conditions: at 0.1 µM
T2 sequence (whole entry): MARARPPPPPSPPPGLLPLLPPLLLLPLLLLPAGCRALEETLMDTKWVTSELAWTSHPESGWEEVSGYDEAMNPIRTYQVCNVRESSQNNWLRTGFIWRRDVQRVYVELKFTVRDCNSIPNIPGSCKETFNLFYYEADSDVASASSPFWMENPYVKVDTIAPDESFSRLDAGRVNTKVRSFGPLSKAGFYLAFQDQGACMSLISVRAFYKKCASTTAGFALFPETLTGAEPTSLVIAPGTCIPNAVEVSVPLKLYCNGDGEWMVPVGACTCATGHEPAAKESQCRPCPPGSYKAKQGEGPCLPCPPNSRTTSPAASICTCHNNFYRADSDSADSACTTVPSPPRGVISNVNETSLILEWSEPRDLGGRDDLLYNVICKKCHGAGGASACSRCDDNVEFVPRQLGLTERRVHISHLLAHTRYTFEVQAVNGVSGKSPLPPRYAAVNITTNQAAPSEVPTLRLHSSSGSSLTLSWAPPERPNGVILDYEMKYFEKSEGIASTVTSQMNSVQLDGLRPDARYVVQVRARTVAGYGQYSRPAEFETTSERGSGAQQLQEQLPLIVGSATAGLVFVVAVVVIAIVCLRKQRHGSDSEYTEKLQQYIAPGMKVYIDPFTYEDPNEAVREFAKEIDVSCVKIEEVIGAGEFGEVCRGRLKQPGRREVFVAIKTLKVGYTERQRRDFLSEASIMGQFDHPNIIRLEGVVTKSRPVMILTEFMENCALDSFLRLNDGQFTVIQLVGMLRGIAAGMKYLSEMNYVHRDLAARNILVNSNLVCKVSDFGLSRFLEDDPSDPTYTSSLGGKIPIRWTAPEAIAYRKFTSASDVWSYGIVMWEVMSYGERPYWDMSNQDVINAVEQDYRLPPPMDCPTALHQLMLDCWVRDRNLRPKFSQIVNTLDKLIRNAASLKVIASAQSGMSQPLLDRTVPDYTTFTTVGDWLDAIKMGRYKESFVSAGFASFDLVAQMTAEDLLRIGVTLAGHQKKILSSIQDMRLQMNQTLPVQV

[3] = molecular target: T2, Ephrin type-B receptor 3 (Homo sapiens); conditions: at 1 µM
[4] = molecular target: T3, Ephrin type-B receptor 4 (Homo sapiens) (UniProt P54760); conditions: at 0.1 µM
T3 sequence (whole entry): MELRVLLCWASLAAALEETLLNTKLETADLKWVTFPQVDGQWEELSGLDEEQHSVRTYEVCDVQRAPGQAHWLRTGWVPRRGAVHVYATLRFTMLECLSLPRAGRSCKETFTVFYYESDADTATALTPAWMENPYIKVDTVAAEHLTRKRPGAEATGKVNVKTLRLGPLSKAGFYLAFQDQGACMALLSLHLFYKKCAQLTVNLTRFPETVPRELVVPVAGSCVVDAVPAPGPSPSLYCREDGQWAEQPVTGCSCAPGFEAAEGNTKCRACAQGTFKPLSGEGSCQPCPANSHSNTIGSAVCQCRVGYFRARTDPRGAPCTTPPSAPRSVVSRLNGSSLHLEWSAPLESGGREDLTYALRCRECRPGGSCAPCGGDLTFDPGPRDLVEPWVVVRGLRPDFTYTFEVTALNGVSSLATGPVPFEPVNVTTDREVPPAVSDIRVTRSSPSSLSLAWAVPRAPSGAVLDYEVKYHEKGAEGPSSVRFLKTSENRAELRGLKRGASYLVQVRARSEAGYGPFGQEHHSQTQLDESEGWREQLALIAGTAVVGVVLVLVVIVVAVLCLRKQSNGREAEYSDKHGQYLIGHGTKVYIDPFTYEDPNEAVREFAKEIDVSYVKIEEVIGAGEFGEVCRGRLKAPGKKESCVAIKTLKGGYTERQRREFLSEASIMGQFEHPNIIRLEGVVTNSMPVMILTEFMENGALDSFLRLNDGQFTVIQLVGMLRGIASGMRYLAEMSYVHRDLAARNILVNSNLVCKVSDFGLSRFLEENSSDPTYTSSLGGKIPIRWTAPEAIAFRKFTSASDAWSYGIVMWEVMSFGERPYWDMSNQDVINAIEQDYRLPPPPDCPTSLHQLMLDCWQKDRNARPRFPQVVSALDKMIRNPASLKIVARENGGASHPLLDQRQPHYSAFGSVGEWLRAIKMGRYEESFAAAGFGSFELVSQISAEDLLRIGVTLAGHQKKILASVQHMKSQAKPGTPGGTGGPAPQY

[5] = molecular target: T3, Ephrin type-B receptor 4 (Homo sapiens); conditions: at 1 µM
[6] = molecular target: Receptor tyrosine-protein kinase erbB-2 (Homo sapiens) (UniProt P04626); conditions: at 0.1 µM
Sequence of Receptor tyrosine-protein kinase erbB-2 (Homo sapiens) (P04626 whole entry): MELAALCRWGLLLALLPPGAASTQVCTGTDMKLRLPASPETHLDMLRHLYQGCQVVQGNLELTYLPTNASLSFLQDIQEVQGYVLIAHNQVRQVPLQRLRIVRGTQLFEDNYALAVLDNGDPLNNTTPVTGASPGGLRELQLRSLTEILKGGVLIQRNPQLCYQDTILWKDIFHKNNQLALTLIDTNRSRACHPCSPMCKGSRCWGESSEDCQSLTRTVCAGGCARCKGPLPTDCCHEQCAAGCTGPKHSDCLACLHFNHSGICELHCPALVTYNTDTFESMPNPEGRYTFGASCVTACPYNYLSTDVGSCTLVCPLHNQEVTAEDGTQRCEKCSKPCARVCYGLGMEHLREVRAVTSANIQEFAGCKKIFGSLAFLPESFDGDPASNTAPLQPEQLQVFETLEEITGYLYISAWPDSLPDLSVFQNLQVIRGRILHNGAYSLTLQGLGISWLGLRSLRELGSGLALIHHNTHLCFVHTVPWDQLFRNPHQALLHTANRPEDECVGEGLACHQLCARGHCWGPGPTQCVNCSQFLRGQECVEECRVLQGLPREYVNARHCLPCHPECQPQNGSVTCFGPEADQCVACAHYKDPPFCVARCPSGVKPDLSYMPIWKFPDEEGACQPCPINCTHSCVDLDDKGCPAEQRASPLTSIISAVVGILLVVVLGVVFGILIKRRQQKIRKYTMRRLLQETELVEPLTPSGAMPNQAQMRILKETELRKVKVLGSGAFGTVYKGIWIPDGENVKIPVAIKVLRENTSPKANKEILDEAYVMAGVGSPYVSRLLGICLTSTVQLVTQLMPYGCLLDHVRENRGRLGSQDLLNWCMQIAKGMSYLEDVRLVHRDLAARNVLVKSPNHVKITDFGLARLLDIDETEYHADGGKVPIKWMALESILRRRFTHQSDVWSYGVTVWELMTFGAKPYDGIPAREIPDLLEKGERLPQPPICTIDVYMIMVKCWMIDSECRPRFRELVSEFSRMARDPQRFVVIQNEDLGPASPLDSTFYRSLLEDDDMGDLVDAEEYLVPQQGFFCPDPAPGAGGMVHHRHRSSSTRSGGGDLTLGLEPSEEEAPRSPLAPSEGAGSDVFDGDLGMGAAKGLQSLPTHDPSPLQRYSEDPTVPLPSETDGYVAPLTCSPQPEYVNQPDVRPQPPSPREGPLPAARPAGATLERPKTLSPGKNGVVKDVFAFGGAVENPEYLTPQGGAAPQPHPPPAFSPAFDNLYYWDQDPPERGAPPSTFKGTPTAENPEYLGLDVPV

[7] = molecular target: Receptor tyrosine-protein kinase erbB-2 (Homo sapiens) (UniProt P04626); conditions: at 1 µM
[8] = molecular target: Receptor tyrosine-protein kinase erbB-4 (Homo sapiens) (UniProt Q15303); conditions: at 0.1 µM
Sequence of Receptor tyrosine-protein kinase erbB-4 (Homo sapiens) (Q15303 whole entry): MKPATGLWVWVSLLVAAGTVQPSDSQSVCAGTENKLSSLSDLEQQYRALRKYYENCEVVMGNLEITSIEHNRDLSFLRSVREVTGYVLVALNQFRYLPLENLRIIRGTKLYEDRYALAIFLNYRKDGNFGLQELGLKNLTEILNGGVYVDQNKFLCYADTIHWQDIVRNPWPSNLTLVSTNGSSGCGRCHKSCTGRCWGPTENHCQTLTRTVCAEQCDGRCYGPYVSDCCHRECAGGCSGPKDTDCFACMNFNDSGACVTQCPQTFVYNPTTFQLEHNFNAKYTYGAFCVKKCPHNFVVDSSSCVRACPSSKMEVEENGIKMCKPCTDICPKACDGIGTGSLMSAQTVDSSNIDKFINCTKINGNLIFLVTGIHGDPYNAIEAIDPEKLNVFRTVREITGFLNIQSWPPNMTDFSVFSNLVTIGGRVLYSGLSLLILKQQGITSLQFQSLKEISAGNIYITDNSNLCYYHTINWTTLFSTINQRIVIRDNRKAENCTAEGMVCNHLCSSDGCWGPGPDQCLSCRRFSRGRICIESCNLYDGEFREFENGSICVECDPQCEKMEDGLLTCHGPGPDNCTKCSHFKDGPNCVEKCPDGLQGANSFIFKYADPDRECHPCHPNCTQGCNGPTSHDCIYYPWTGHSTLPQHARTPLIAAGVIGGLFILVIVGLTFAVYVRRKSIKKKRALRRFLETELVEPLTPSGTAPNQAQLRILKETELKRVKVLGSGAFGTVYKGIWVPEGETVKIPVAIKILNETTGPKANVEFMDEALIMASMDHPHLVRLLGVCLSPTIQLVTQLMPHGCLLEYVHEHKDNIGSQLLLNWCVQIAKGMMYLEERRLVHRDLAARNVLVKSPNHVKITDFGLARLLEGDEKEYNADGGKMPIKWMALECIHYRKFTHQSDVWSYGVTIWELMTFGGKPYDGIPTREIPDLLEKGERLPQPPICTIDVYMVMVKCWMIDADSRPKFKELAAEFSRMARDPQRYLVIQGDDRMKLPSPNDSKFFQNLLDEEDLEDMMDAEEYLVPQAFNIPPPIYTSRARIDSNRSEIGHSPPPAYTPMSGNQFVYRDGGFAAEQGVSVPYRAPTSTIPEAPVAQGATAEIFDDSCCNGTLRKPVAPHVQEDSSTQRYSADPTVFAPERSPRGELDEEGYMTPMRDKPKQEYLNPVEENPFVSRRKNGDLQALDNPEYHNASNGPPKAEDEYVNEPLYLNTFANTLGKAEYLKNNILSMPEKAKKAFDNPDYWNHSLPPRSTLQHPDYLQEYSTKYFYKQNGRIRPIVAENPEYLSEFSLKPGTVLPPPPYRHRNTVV

[9] = molecular target: Receptor tyrosine-protein kinase erbB-4 (Homo sapiens) (UniProt Q15303); conditions: at 1 µM
[10] = molecular target: Tyrosine-protein kinase Fer (Homo sapiens) (UniProt P16591); conditions: at 0.1 µM;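 further: reported figures are averaged percent inhibition of FER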
Sequence of Tyrosine-protein kinase Fer (Homo sapiens) (P16591 whole entry, looked up): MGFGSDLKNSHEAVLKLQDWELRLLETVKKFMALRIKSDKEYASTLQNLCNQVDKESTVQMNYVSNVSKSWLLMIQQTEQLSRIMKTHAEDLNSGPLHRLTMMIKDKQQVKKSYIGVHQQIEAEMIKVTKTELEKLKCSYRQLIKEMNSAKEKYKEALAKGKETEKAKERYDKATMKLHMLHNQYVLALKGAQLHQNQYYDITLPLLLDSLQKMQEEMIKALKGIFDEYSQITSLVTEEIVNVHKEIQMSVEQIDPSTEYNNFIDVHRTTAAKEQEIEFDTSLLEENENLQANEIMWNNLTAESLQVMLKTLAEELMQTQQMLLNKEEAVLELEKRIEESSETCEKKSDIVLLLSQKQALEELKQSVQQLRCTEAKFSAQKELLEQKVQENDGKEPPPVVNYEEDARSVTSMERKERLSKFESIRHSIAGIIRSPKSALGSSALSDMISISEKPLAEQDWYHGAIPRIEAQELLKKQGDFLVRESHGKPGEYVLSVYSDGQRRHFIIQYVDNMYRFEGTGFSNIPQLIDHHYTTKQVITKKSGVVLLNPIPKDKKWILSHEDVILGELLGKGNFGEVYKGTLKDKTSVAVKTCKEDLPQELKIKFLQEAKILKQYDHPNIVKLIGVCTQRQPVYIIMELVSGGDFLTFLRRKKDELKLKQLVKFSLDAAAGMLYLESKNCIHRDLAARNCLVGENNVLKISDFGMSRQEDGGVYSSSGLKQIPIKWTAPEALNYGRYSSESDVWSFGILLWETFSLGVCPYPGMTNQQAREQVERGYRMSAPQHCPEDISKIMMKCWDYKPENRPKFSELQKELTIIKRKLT

Structure (SMILES)	inhibition [1] [%]	inhibition [2] [%]	inhibition [3] [%]	inhibition [4] [%]	inhibition [5] [%]	inhibition [6] [%]	inhibition [7] [%]	inhibition [8] [%]	inhibition [9] [%]	inhibition [10] [%]
Cc1nn(C)c2cc(N(C)c3ccnc(Nc4cccc(S(N)(=O)=O)c4)n3)ccc12	37.8	5.14	4.43	7.86	39.6	3.03	10.1	11	29.3	4.27
COc1cc2c(cc1Nc1nc(N3CCc4ccccc43)c3cc[nH]c3n1)N(C(=O)CN(C)C)CC2	9.31	2.82	0.49	1	0.73	1.22	-0.36	6.72	6.14	66.2
CCn1c(-c2nonc2N)nc2cnc(Oc3cccc(NC(=O)c4ccc(OCCN5CCOCC5)cc4)c3)cc21	6.97	6.88	5.06	3.21	3.05	4.69	2	5.15	10.4	3.9
NC(=O)c1cccc(Nc2nccc(Nc3cccc4[nH]ncc34)n2)c1	77.8	-3.41	4.33	22.2	72.1	-4.62	2.08	-6.41	-1.88	3.13
COC(=O)Nc1nc2cc(Oc3ccc(NC(=O)Nc4cccc(C(=O)O)c4)cc3)ccc2[nH]1	3.77	-0.56	-3.97	-2.57	-4.05	-0.03	3.5	2.52	0.22	-1.22
COc1ccc2cc(-c3c(-c4ccncc4)nc(-c4ccc([S+](C)[O-])cc4)n3C)ccc2c1 (centres undefined)	6.51	5.38	4.12	2.71	6.99	2.07	-0.38	12.1	23.1	1.4
NC(=O)c1ccc(-c2nc(-c3ccccn3)c(-c3ccc4c(c3)OCO4)[nH]2)cc1	6.48	4.63	1.89	3.74	1.95	2.99	0.42	7.53	11.4	1.79
COc1cccc(-n2ncc3c(N/N=C/c4cccc(F)c4)ncnc32)c1	4.03	0.95	-0.77	-0.91	0.63	1.57	-0.99	1.08	2.68	2.76
Fc1cccc(COc2ccc(Nc3ncnc4sc(-c5cccs5)cc34)cc2Cl)c1	2.33	0.38	2.19	1.37	1.29	1.07	3.46	5.25	31.8	5.4
Cc1cc(O)cc(C)c1/C=C/c1cncc(-c2nn[nH]n2)c1	61.5	-0.26	5.69	3.89	46.2	1.86	0.56	12.1	36.7	4.18
c1cnn2ncc(-c3ccnc(Nc4ccc5c(c4)OCCO5)n3)c2c1	29.4	3.36	6.8	3.69	12.5	1.94	2.67	8.29	12.4	10.7
CCCN1CCC=C(c2ccc(Nc3nc(Nc4ccccc4C(N)=O)c4cc[nH]c4n3)c(C)c2)C1	8.88	1.76	2.4	2.74	3.5	2.98	3.15	7.5	27.7	12.8
COc1cc2ncn(-c3cc(O[C@H](C)c4ccccc4Cl)c(C(N)=O)s3)c2cc1OC	21.9	3.78	5.92	4.27	7.03	2.23	7.82	7.95	14	4.62
Cc1ccc(NC(=O)c2ccnc(N3CCCC3)c2)cc1-c1ccc(C(=O)NCC2CC2)cc1	6.65	1.72	-1.41	-3.04	-2.95	2.34	-3.44	6.37	5.79	0.77
COc1cc2ncn(-c3cc(OCc4ccccc4C(F)(F)F)c(C(N)=O)s3)c2cc1OC	17.3	1.32	0.77	0.05	1.61	3.56	4.42	3.59	11.8	3.4
CCn1c(-c2nonc2N)nc2c(C#CC(C)(C)O)nc(OC[C@@H](N)c3ccccc3)cc21	12.1	0.34	-0.22	-2.4	1.73	-1.67	-0.37	-4.79	-4.06	–
